# From PubChem BioAssay (Tox21)
# Records with an inconclusive call do not appear. A call without a number means that no potency is given here. The source made the active and inactive calls. Unless noted, calls follow the shape of the full dose curve.
# Tests used:
# [1] = qHTS assay to identify small molecule agonists of the sonic hedgehog signaling (Shh) pathway (AID 1259368);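 also: NIH/3T3-derived 3T3Gli1-Luc cells carrying a stable Gli1-driven firefly luciferase reporter; series mostly up to about 92 µM; nearly all actives have a fitted effect of over 15% in size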
# Outline: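 Following a 24 hr incubation with DMSO-dissolved compounds at 37 C, 5% CO2, Gli1-Luc NIH/3T3-derived cells received luciferase reagent for 30 min at room temperature prior to luminescence measurement.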
# [2] = qHTS assay to identify small molecule antagonists of the sonic hedgehog signaling (Shh) pathway (AID 1259369); also: nearly all actives have a fitted effect of over 45% in size; also: potency is read from the fitted curve at half-maximal effect
# Outline: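 Read-out is luminescence from a firefly luciferase gene controlled by the Gli1 response element, in 3T3Gli1-Luc cells pre-incubated 4hr then exposed to compounds and conditioned medium for 24hr.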
# [3] = molecular target: Estrogen receptor beta (Homo sapiens) (UniProt Q92731); experiment: qHTS assay to identify small molecule agonists of the estrogen receptor beta (ER-beta) signaling pathway (AID 1259377; active = well fitted activation curve with a large enough effect in the signal ratio in the repeat runs, not every such curve was filed as active; the % refers to the signal ratio)
# Outline: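 Beta-lactamase reporter readout: fluorescence of LiveBLAzer B/G FRET substrate after 2 h at room temperature, following 16 h compound treatment of ER-beta-UAS-bla HEK293T cells at 37C in 2% charcoal-stripped FBS medium.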
# [4] = qHTS assay to identify small molecule agonists of the androgen receptor (AR) signaling pathway in the presence of an antagonist - cell viability counter screen (AID 1259379; active = well fitted curve in the direction sought with a large enough effect in the repeat runs; an effect the other way counts as inactive or inconclusive; also: nearly all actives have a fitted effect of over 25% in size; also: potency is read from the fitted curve at half-maximal effect)
# Outline: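 Each compound was tested at 15 concentrations on MDA-kb2 cells in the presence of 3.0uM nilutamide. Viability was measured by CellTiter-Fluor fluorescence after a 16 hr incubation at 37C in a CO2-free atmosphere.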
# [5] = qHTS assay to identify small molecule antagonists of the estrogen receptor beta (ER-beta) signaling pathway - cell viability counter screen (AID 1259382; active = well fitted curve in the direction sought with a large enough effect in the repeat runs; an effect the other way counts as inactive or inconclusive;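 also: HEK293T cells carrying ER-beta-UAS-bla reporter stimulated with estradiol; series mostly up to about 92 µM; nearly all actives have a fitted effect of over 55% in size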)
# Outline: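 CellTiter-Glo ATP luminescence measured after the LiveBLAzer read in the same wells; ER-beta-UAS-bla HEK293T cells, 16 hr compound treatment with 1nM 17-beta-estradiol agonist at 37C, 5% CO2.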
# [6] = qHTS assay to identify small molecule agonists or antagonists of the thyroid stimulating hormone receptor (TSHR) signaling pathway - wild type cell line counter screen (AID 1259384)
# Outline: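 Counter screen in untransfected Hek293: compounds (15-point titration, triplicate) plus phosphodiesterase inhibitor Ro20-1724 added after 18 h plating; 30 min RT. Intracellular cAMP via competitive d2/cryptate immunoassay, 1 h incubation.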
# [7] = qHTS assay to identify small molecule agonists of the estrogen receptor alpha (ER-alpha) signaling pathway in the presence of an antagonist - cell viability counter screen (AID 1259386; active = well fitted curve in the direction sought with a large enough effect in the repeat runs; an effect the other way counts as inactive or inconclusive;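 also: cells exposed to compounds for 22 h at 37 °C before the viability read; nearly all actives have a fitted effect of over 30% in size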; also: potency is read from the fitted curve at half-maximal effect)
# Outline: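 Using estrogen-depleted VM7Luc4E2 cells, the 15-concentration compound series was applied together with 10.0nM ICI-182,780 and incubated 22hr at 37C/5% CO2. Cell viability was then scored by CellTiter-Fluor.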
# [8] = molecular target: Progesterone receptor (Homo sapiens) (UniProt P06401); experiment: qHTS assay to identify small molecule agonists of the progesterone receptor (PR) signaling pathway (AID 1346784); also: nearly all actives have a fitted effect of over 30% in size
# Outline: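 HEK 293T PR-UAS-bla reporter cells, 2% charcoal-stripped FBS; 6 hr settle at 37C/5% CO2, compound (DMSO) 16 hr, LiveBLAzer B/G FRET substrate 2 hr RT, fluorescence intensity read.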
# [9] = molecular target: Progesterone receptor (Homo sapiens) (UniProt P06401); experiment: qHTS assay to identify small molecule antagonists of the progesterone receptor (PR) signaling pathway (AID 1346795; active = well fitted inhibition curve with a large enough effect in the signal ratio in the repeat runs, not every such curve was filed as active; the % refers to the signal ratio)
# Outline: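 Beta-lactamase reporter, HEK293T PR-UAS-bla line; 2% charcoal-stripped FBS; 6 hr pre-incubation, 37C/5% CO2. Compound + R5020 1 nM final, 16 hr. LiveBLAzer B/G FRET substrate, 2 hr RT; fluorescence intensity read.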
# [10] = qHTS assay to identify small molecule antagonists of the progesterone receptor (PR) signaling pathway - cell viability counter screen (AID 1346798; active = well fitted curve in the direction sought with a large enough effect in the repeat runs; an effect the other way counts as inactive or inconclusive; also: nearly all actives have a fitted effect of over 50% in size; also: potency is read from the fitted curve at half-maximal effect)
# Outline: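 Luminescence readout (CellTiter-Glo, 30 min, RT) of viability in PR-UAS-bla HEK293T cells exposed to compound and R5020 agonist for 16 hr at 37C, 5% CO2; run in the same wells as the beta-lactamase reporter read.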
# [11] = qHTS assay to identify small molecule antagonists of the TGF-beta/Smad signaling pathway - cell viability counter screen (AID 1346824; active = well fitted curve in the direction sought with a large enough effect in the repeat runs; an effect the other way counts as inactive or inconclusive; also: nearly all actives have a fitted effect of over 50% in size)
# Outline: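 Cytotoxicity counter-screen run in the same wells as the beta-lactamase Smad reporter read: CellTiter-Glo luminescence after 30 min at room temperature. HEK 293T SBE-bla cells had 5 hr compound exposure at 37 C with TGF-beta1 (0.25 ng/mL stock).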
# [12] = qHTS assay to identify small molecule agonists of the TGF-beta/Smad signaling pathway - cell viability counter screen (AID 1346829; active = well fitted curve in the direction sought with a large enough effect in the repeat runs; an effect the other way counts as inactive or inconclusive; also: top concentration of the series differs between compounds; nearly all actives have a fitted effect of over 45% in size)
# Outline: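 Compound-treated SBE-bla HEK 293T cells (5 hr, 37 C) were assessed for viability with CellTiter-Glo in parallel with the reporter read.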
# [13] = qHTS assay to identify small molecule agonists of the TGF-beta/Smad signaling pathway (AID 1346859; active = well fitted activation curve with a large enough effect in the signal ratio in the repeat runs, not every such curve was filed as active; the % refers to the signal ratio; also: series mostly up to about 77 µM)
# Outline: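 Read-out: fluorescence at 460 and 530 nm (405 nm excitation) after a 2 hr room-temperature incubation with beta-lactamase FRET substrate. SBE-bla HEK 293T cells had been treated with test compounds for 5 hr at 37 C.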
# [14] = molecular target: Thyrotropin-releasing hormone receptor (Homo sapiens) (UniProt P34981); experiment: qHTS assay to identify small molecule antagonists of the thyrotropin-releasing hormone receptor (TRHR) signaling pathway (AID 1346877; active = well fitted inhibition curve with a large enough effect in the repeat runs, not every such curve was filed as active; also: series mostly up to about 51 µM)
# Outline: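 Calcium signal in dye-loaded TRHR/HEK293 cells; compounds added 5 min before TRH (1 nM final); fluorescence monitored 3 min at 1 s steps.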
# [15] = qHTS assay to identify small molecule agonists of the estrogen receptor beta (ER-beta) signaling pathway - cell viability counter screen (AID 1259380; active = well fitted curve in the direction sought with a large enough effect in the repeat runs; an effect the other way counts as inactive or inconclusive; also: nearly all actives have a fitted effect of over 30% in size; also: potency is read from the fitted curve at half-maximal effect)
# Outline: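 Compounds dissolved in DMSO were pin-transferred onto ER-beta-UAS-bla HEK293T cells that had settled 6 hr, and exposure ran 16 hr at 37C. Following the reporter read, CellTiter-Glo luminescence after 30 min at room temperature indicated cytotoxicity.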
# [16] = molecular target: Androgen receptor (Homo sapiens) (UniProt P10275); experiment: qHTS assay to identify small molecule agonists of the androgen receptor (AR) signaling pathway in the presence of an antagonist (AID 1259381); also: nearly all actives have a fitted effect of over 15% in size
# Outline: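 Plated MDA-kb2 cells (3,000/well) were pre-incubated 5hr, given nilutamide (3.0uM final) or buffer, then dosed with compounds in DMSO at 15 concentrations. Luciferase activity was quantified by luminescence after 16hr at 37C.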
# [17] = molecular target: Estrogen receptor (Homo sapiens) (UniProt P03372); experiment: qHTS assay to identify small molecule agonists of the estrogen receptor alpha (ER-alpha) signaling pathway in the presence of an antagonist (AID 1259383); also: top concentration of the series differs between compounds; nearly all actives have a fitted effect of over 15% in size
# Outline: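 Luminescent ERE-luciferase reporter, VM7Luc4E2 cells (endogenous ER-alpha); 10.0nM ICI-182,780 final; 15-point compound titration; 22hr at 37C; ONE-Glo, 30min RT.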
# [18] = molecular target: Thyrotropin receptor (Homo sapiens) (UniProt P16473); experiment: qHTS assay to identify small molecule antagonists of the thyroid stimulating hormone receptor (TSHR) signaling pathway (AID 1259385); also: nearly all actives have a fitted effect of over 20% in size
# Outline: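 Antagonist mode: compound-treated TSHR-expressing HEK293 cells were stimulated with 1.5 ng/mL TSH (final) in presence of Ro20-1724 for 30 min at RT. HTRF cAMP detection after 1 h; each compound tested at 15 concentrations, triplicate.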
# [19] = qHTS assay to identify small molecule agonists of the progesterone receptor (PR) signaling pathway - cell viability counter screen (AID 1346799); also: nearly all actives have a fitted effect of over 45% in size
# Outline: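 HEK293T PR-UAS-bla, 3,000 cells/well, 2% charcoal-stripped FBS; 6 h settle, compound 16 h at 37C/5% CO2; LiveBLAzer 2 h RT, then CellTiter-Glo 30 min RT, luminescence read.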
# [20] = molecular target: Estrogen receptor beta (Homo sapiens) (UniProt Q92731); experiment: qHTS assay to identify small molecule antagonists of the estrogen receptor beta (ER-beta) signaling pathway (AID 1259378; active = well fitted inhibition curve with a large enough effect in the signal ratio in the repeat runs, not every such curve was filed as active; the % refers to the signal ratio)
# Outline: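 Antagonist mode: compounds added to beta-lactamase reporter HEK293T ER-beta-UAS cells stimulated with E2 (1nM final), 16 hr at 37C. LiveBLAzer B/G FRET substrate, 2 hours room temperature, fluorescence read-out.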
# Thyrotropin receptor (Homo sapiens), sequence (P16473 whole entry, looked up): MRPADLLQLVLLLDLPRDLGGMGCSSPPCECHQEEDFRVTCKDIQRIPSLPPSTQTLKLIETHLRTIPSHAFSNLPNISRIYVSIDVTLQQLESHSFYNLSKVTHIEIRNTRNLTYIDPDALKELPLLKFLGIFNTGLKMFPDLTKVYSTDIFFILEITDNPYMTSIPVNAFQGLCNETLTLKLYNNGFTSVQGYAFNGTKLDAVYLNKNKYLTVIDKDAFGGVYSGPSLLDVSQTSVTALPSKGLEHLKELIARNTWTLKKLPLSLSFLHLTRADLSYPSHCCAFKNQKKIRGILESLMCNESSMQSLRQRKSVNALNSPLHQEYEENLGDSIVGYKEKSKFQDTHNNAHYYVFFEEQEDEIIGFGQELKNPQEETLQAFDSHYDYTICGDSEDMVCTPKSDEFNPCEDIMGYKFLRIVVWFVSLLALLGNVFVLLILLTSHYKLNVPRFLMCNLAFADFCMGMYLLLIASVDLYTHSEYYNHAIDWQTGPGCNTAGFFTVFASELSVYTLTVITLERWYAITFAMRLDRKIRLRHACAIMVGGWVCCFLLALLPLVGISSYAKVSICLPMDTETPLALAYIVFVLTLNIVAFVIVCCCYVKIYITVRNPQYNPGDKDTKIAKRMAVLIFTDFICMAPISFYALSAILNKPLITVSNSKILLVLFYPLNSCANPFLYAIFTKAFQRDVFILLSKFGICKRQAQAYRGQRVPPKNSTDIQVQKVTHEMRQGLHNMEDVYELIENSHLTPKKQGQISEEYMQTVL
# Estrogen receptor beta (Homo sapiens), sequence (Q92731 whole entry, looked up): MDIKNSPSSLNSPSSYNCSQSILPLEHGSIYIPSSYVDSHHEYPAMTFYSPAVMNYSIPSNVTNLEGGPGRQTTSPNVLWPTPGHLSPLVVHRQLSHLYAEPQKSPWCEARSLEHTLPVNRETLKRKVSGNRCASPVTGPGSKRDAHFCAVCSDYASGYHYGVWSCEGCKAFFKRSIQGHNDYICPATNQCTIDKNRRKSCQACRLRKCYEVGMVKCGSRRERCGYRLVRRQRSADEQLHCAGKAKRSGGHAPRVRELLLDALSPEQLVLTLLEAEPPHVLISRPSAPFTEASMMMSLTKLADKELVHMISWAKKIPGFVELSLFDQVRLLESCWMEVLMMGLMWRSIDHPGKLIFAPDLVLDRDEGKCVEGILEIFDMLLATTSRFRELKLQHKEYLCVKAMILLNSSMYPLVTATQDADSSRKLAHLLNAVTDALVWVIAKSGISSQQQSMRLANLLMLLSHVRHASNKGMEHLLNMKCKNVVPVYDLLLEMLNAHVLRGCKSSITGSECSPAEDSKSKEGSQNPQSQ
# Estrogen receptor (Homo sapiens), sequence (P03372 whole entry, looked up): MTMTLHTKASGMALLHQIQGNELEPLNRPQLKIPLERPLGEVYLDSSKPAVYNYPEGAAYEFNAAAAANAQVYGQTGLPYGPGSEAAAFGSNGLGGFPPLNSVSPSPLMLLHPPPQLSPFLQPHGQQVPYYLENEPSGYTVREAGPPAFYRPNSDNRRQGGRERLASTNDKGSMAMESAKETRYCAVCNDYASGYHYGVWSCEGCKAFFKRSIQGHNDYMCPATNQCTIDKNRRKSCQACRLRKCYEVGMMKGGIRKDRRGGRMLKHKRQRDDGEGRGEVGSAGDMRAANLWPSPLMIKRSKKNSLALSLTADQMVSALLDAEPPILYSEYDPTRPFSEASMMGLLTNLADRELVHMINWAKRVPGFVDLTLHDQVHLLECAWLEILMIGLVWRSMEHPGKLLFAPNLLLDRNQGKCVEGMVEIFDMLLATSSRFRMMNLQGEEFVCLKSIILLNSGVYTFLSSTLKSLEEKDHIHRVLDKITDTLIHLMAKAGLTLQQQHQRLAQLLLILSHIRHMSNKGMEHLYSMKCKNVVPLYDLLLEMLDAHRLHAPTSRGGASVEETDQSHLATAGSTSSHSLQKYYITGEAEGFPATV
# Progesterone receptor (Homo sapiens), sequence (P06401 whole entry, looked up): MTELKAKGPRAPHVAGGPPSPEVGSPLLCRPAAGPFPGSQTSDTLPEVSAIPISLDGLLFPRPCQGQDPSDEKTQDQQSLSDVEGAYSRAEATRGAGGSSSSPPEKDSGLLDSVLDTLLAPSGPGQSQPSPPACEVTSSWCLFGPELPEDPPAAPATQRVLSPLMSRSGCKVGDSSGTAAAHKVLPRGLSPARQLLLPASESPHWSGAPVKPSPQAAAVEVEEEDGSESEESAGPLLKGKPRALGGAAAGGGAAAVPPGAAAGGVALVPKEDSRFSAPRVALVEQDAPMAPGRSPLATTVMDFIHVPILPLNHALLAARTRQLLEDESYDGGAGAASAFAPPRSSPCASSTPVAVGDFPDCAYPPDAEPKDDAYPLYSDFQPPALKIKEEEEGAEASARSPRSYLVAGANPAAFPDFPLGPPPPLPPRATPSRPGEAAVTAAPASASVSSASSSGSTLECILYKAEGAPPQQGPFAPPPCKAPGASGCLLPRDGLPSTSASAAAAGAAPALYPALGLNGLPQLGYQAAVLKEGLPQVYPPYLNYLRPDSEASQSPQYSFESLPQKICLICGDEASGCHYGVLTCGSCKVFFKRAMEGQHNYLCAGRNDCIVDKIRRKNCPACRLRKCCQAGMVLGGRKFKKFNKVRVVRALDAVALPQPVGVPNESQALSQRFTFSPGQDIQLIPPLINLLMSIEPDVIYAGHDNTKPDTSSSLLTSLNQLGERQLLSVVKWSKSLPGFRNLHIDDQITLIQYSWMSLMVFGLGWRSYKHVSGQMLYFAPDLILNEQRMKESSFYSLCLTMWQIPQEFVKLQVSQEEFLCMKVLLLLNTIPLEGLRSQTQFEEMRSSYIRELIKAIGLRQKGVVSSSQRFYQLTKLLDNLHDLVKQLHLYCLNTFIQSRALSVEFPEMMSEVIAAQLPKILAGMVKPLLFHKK
# Thyrotropin-releasing hormone receptor (Homo sapiens), sequence (P34981 whole entry, looked up): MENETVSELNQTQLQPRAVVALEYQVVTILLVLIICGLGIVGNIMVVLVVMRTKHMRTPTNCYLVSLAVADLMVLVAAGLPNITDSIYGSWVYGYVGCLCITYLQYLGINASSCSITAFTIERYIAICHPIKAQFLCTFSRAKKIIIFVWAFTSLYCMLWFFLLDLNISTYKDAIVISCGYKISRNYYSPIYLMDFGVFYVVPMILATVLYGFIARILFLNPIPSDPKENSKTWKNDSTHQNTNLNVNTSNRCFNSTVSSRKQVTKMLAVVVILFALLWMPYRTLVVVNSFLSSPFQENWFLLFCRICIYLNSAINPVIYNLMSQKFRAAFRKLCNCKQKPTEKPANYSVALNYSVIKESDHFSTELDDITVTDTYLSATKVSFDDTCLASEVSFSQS
# Androgen receptor (Homo sapiens), sequence (P10275 whole entry, looked up): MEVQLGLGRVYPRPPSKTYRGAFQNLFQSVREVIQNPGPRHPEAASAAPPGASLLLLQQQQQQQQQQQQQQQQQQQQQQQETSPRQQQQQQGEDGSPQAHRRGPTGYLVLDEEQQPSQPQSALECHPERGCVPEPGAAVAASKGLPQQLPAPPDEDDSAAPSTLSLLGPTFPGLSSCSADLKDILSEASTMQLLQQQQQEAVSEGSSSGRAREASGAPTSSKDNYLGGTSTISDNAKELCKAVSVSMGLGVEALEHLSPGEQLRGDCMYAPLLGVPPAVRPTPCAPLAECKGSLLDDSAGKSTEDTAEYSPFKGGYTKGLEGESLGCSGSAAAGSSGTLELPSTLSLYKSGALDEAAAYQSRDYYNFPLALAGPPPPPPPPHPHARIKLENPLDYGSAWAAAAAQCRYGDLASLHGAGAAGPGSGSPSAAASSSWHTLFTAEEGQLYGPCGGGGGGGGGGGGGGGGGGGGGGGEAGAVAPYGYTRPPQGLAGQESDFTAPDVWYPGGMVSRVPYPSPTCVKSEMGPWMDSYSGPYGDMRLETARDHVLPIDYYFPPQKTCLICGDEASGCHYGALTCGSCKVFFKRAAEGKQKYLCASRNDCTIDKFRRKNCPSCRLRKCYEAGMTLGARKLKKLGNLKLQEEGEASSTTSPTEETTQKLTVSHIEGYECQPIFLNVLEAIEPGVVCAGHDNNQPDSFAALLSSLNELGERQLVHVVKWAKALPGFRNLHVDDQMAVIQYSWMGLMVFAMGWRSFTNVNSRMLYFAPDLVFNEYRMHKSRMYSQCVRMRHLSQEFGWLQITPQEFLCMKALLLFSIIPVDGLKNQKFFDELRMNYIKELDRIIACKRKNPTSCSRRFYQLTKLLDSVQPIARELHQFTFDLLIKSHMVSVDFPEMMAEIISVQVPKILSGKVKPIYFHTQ
SMILES,Potency [1],Potency [2],Potency [3],Potency [4],Potency [5],outcome [6],Potency [7],Potency [8],Potency [9],Potency [10],Potency [11],Potency [12],Potency [13],outcome [14],Potency [15],Potency [16],Potency [17],Potency [18],Potency [19],Potency [20]
CC(=O)OCCN(CCOC(C)=O)c1ccc(N=Nc2ccc([N+](=O)[O-])cc2C#N)cc1,inactive,30.6 µM (active),inactive,54.5 µM (active),inactive,inactive,54.5 µM (active),inactive,inactive,inactive,inactive,inactive,inactive,inactive,–,–,–,–,–,–
O=C=Nc1cccc(C(F)(F)F)c1,inactive,inactive,inactive,inactive,inactive,inactive,inactive,–,inactive,inactive,inactive,inactive,inactive,inactive,30.4 µM (active),inactive,inactive,inactive,–,–
O=C(O)CCC(=O)C(=O)O,inactive,inactive,inactive,inactive,inactive,inactive,inactive,inactive,inactive,inactive,inactive,inactive,inactive,–,inactive,–,inactive,inactive,–,–
CC(C)(O)c1ccc(CNC(=O)c2cccnc2Oc2ccc3nonc3c2)cc1,inactive,0.486 µM (active),inactive,–,inactive,inactive,–,inactive,inactive,inactive,inactive,inactive,inactive,–,–,–,inactive,inactive,inactive,–
Cc1cc(C)c(N)cc1C,inactive,inactive,inactive,–,inactive,inactive,inactive,inactive,inactive,inactive,inactive,inactive,inactive,–,inactive,–,inactive,inactive,inactive,inactive
CCCCN1CCCC1C(=O)Nc1c(C)cc(C)cc1C (stereo not drawn),inactive,inactive,inactive,inactive,inactive,inactive,inactive,inactive,–,inactive,inactive,inactive,inactive,inactive,inactive,–,inactive,–,inactive,–
Nc1nnc(-c2ccc([N+](=O)[O-])o2)o1,inactive,inactive,inactive,54.5 µM (active),inactive,inactive,61.1 µM (active),inactive,–,–,inactive,inactive,inactive,–,–,–,inactive,inactive,–,–
CCC(C)COC(=O)CC(C)C (stereo not drawn),inactive,inactive,inactive,inactive,–,inactive,inactive,–,–,9.69 µM (active),inactive,inactive,inactive,inactive,30.6 µM (active),–,inactive,inactive,–,inactive
OC[C@H]1O[C@@H](n2cnc3c(=S)nc[nH]c32)[C@H](O)[C@@H]1O,inactive,inactive,inactive,inactive,–,inactive,inactive,inactive,–,–,–,–,inactive,–,2.11 µM (active),–,inactive,inactive,–,–
